Assay outcomes as filed in PubChem.
Rows were chosen to be rich in hits. Some 2.4% of all compounds tested hit in one or more screens of this group.
D2 ag-1 = activates the human D2 dopamine receptor. HEK293 T-REx D2 cells, calcium flux agonist mode. activation, % at 2 µM. 340,000 tested, 0.53% active;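 active = activation over 3 SD above normal in the single-dose calcium agonist read, cut at about 30% in these data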; also: 0% is about no effect
Target sequence (P14416 whole entry, looked up): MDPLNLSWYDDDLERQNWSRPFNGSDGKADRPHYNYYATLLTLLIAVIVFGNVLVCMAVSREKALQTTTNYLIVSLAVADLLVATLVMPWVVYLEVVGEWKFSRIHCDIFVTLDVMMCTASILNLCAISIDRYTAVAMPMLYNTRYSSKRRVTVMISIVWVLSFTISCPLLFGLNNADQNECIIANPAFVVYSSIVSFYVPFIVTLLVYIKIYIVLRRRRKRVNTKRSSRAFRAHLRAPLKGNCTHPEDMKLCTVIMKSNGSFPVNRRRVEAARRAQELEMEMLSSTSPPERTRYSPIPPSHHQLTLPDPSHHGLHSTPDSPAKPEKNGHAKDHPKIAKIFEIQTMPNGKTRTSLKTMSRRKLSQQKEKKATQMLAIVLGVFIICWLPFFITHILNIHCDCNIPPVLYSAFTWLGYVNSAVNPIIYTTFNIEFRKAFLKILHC
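Agonism scored from kinetic calcium signal (1 read/sec, 180 s) following compound pin transfer, after a 10 s baseline. Cells: HEK293 Trex line expressing inducible D2 receptor coupled to calcium, dye-loaded after overnight culture at 30 C.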
D2 antag = antagonists of human D2 dopamine receptor; HEK293 TREx D2 cells, calcium flux, dopamine EC80; inhibition, % at 10 µM; 340,000 tested, 2% active; AID 485344; in the data active = inhibition above about 30%; inactive = below that, where a call was filed; also: 0% is about no effect
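Read-out: kinetic calcium fluorescence (1 cycle/s) in inducible HEK293 T-REx D2 cells after an EC80 dopamine addition that followed 180 s compound preincubation. Loss of the dopamine response indicates antagonism.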
D2 ag-2 = human D2 receptor agonism in beta-arrestin assay; P14416; DiscoveRx PathHunter D2 beta-arrestin, luminescence, 90 min; 100% = 57 uM dopamine signal; activation, % (concentration not given with the values); 360,000 tested, 0.084% active; in the data active = activation above about 40%; inconclusive = between about 15% and that limit
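DiscoveRx PathHunter D2 beta-arrestin cells (2,100/well) attached overnight, then compound-stimulated 90 min at 37 C in HBSS/10 mM HEPES/0.1% Tween-20 buffer; beta-galactosidase complementation read by luminescence after 1 h at ambient temperature. Dopamine 57 uM final (EC100) as control.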
D2 PAM-1 = positive allosteric modulators of human D2 dopamine receptor. 360,000 tested, 0.23% active. P14416. potentiation, % (concentration not given with the values). DiscoveRx D2 beta-arrestin cells, luminescence, 90 min; 100% = 57 uM dopamine signal. AID 624464; in the data active = potentiation above about 50%; inconclusive = mostly about 30% to 49%
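D2 cells co-treated with compound plus 50 nM dopamine (EC20) for 90 min at 37 deg C to detect potentiation. Beta-arrestin recruitment was read as enzyme-fragment luminescence after 1 h at ambient temperature. Full response was set by 57 uM dopamine.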
D2 PAM-2 = positive allosteric modulators of human D2 dopamine receptor; 340,000 tested, 0.34% active; HEK293 T-REx D2, calcium flux, EC20 dopamine potentiation; potentiation, % at 10 µM; AID 485347;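 active = potentiation over 3 SD above the plate norm, cut at about 30% in these data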; also: 0% is about no effect
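Potentiation of an EC20 dopamine calcium response is measured in a force-coupled, tetracycline-inducible Hek293 Trex D2 line. Compound-only kinetic reads over 180 s flag agonists before dopamine addition.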
Active calls of the source: *; ? = inconclusive; . = no result shown; ! = not confirmed by another sample.

SMILES	D2 ag-1	D2 antag	D2 ag-2	D2 PAM-1	D2 PAM-2
O=[N+]([O-])c1cc(-c2nc(-c3ccncc3)no2)cc([N+](=O)[O-])c1	-0.5	6.1	?	95.4*	2.7
CC1O[C@@H](OC2C(COC3OC(CO)C(O)[C@H](O)C3O)OC(OC3CC[C@]4(C)C(CC[C@@]5(C)[C@@H]4CC=C4[C@@H]6CC(C)(C)CC[C@]6(CO)C(O)C[C@]45C)C3(C)C)C(O)C2O)C(O)C(O)C1O (some centres not stated)	.	.	-0.1	-52.2	.
N#Cc1c(F)cccc1N1CCOCC1	0.2	-30.1	-5.6	-20.2	34.8*
C=CCN=C1S/C(=C/c2ccc([N+](=O)[O-])cc2)C(=O)N1CC=C	-1.3	5.2	0.7	-4.8	1.6
CCOc1ccc(NC(=O)C(C)n2c(=O)cc(C)c3c(C)nn(-c4ccccc4)c32)cc1 (configuration not stated)	2.1	.	.	.	-7.3
CCCCN(CCCC)CCNC(=O)c1cc(=O)[nH]c2ccc(S(=O)(=O)N3CCCCCC3)cc12	-0.6	.	.	.	-7.1
COc1ccc(-c2ccc(NS(=O)(=O)c3ccc(OC)c(OC)c3)cc2)nn1	-0.4	.	.	.	1.1
CC(=O)c1c(C)[nH]c(C(=O)Nc2nc(C)cs2)c1C	2.2	32.9*	-9.9	-4.5	-0.8
CCn1cc2nc(SCC(=O)Nc3cc(OC)cc(OC)c3)n(Cc3ccc(Cl)cc3)c(=O)c2n1	1.1	.	.	.	5.6
CCOC(=O)c1[nH]c(C)c(CCC(=O)Nc2ccccc2C(=O)OC)c1C	-0.2	.	.	.	8.9
COc1ccc(-c2cc3c(=O)n(CC(=O)NCCCN4CCN(Cc5ccccc5)CC4)ncn3n2)cc1	0.7	37.1*	-6.5	-17.5	-31.8
Cc1cccc(N2CCN(c3nc4ccc(C(=O)c5ccccc5)cc4n4cnnc34)CC2C)c1 (configuration not stated)	0.4	.	.	.	7.5
CCN1CCN(CCC(=O)Nc2ccc3c(c2)OCO3)CC1	-0.1	-0.4	1.5	-4.1	-7.2
O=C(NC1CC1)C1CCN(C2CCN(C(=O)Cc3ccc(F)cc3)CC2)CC1	2.0	34.4*	0.5	-2.3	12.8
O=S(=O)(c1cccc(Cl)c1)c1nnn2c1nc(NCc1ccc3c(c1)OCO3)c1sccc12	-0.2	.	.	.	3.5
Cc1ccc(/C=C\c2nccc3c2[nH]c2ccccc23)cc1	-0.5	44.3*	-4.4	-35.7	-23.5
COC(=O)c1c(NC(C)=O)c2c3c(sc2n1Cc1cc(C)ccc1C)CCCC3	1.0	.	.	.	-3.9
O=C(CN1C(=O)NC2(CCCCCC2)C1=O)N1CCN(c2ccc(F)cc2)CC1	0.7	-9.9	-1.4	-7.2	-2.1
COc1ccc(C2/C=C\CN(C(=O)c3ccc(C)cc3)[C@H](Cc3ccccc3)C(=O)N2Cc2ccc(F)cc2)cc1 (some centres not stated)	1.2	41.0*	-4.1	-3.9	-3.1
Cc1ccc(NC(=O)c2c(C)oc3ccc(O)c(CN4CCCCCC4)c23)c(C)c1	1.0	.	.	.	3.1
CCCSc1nc2c(cnn2-c2ccccc2)c(=O)[nH]1	-1.0	2.6	-4.1	-4.9	40.9*
CC(C)COc1ccc(C(=O)N2CCCCC2CCN2CCCCC2)cc1 (configuration not stated)	-0.1	.	.	.	-21.6
c1ccc(-c2ccccc2OCCCN2CCCCCC2)cc1	-1.6	56.2*	1.2	-11.8	-22.5
CCOc1nc(C)ccc1-c1noc(-c2ccco2)n1	-0.4	-12.8	-1.5	-9.7	34.9*
Fc1ccccc1N1CCN(c2ncnc3c2nc2n3CCCCC2)CC1	-0.8	.	.	.	6.2
COc1cc(/C=C2\SC(=Nc3ccccc3)NC2=O)cc(Cl)c1O	74.4*	38.5*	-1.9	-15.1	-9.7
CC(CCc1ccccc1)NCC(O)COc1ccccc1 (configuration not stated)	34.8*	55.4*	5.0	-8.7	-30.1
O=C1NC(c2ccc(-c3ccccc3[N+](=O)[O-])o2)C(C(=O)c2ccc(F)cc2)C(O)(C(F)(F)F)N1 (configuration not stated)	1.5	27.1	?	58.4*	17.1
C=CCN(CC=C)C(=O)Cc1ccc(F)cc1	0.0	31.1*	-0.3	-4.1	-4.2
COc1c(Br)cc(Br)cc1/C=N/NC(=O)c1ccncc1	0.6	93.5*	2.4	-32.0	-20.4
